High-throughput results from PubChem.
This is a sample that favours compounds with a hit; in the whole collection about 4.6% have one here.
USP10 block: inhibitors of human USP10 deubiquitinase. hit rate 1.1% among 47,000. inhibition, % at 20 µM. purified USP10, Ub-rhodamine fluorescence, 60 min. Ubiquitin carboxyl-terminal hydrolase 10 (Homo sapiens), Q14694
USP7 block: inhibitors of human USP7 deubiquitinase; Ubiquitin carboxyl-terminal hydrolase 7 (Homo sapiens), Q93009; purified USP7, Ub-rhodamine cleavage fluorescence; inhibition, % at 20 µM; hit rate 0.3% among 47,000; AID 1645854, 2021
USP8 inh: inhibitors of human USP8 deubiquitinase; Ubiquitin carboxyl-terminal hydrolase 8 (Homo sapiens), P40818; purified USP8, Ub-rhodamine cleavage fluorescence, 30 min; inhibition, % at 20 µM; hit rate 4.2% among 47,000
UCHL1 inh: inhibitors of human UCHL1 deubiquitinase; Ubiquitin carboxyl-terminal hydrolase isozyme L1 (Homo sapiens), P09936; purified UCHL1, Ub-rhodamine cleavage fluorescence; inhibition, % at 20 µM; hit rate 0.2% among 47,000; AID 1645859, 2021
Starred values were filed as active, the others as inactive; nt = no result shown. Rule as the data show it: active = inhibition above about 30%; inactive = the rest.

SMILES | USP10 block | USP7 block | USP8 inh | UCHL1 inh
CCC(=O)Nc1nc2cc(NC(=O)Nc3cc(C)cc(C)c3)ccc2s1 | 32* | 12 | 60* | -2
CCc1csc(-c2cn(CC(=O)Nc3cc(C)ccc3C)cn2)n1 | 5 | 6 | 39* | 3
Cc1[nH]n2c(=O)cc(Cc3ccccc3)nc2c1-c1ccccc1 | 6 | -5 | -109 | -5
Cc1cc(=O)[nH]c(SCC(=O)c2cc(C)n(CCC3=CCCCC3)c2C)c1C#N | 45* | 5 | 49* | 5
Cc1cccc(NC(=O)CCCc2nnc3c(=O)n(-c4cccc(F)c4)ccn23)c1 | 5 | 19 | 61* | 11
CCc1ccccc1NC(=O)COc1ccc(Nc2ccccc2)cc1 | 13 | 11 | 35* | 10
O=C(CNC(=O)c1ccc2nc(-n3cccc3)sc2c1)NCc1ccco1 | -5 | 7 | 76* | 2
O=C(Cn1ccc2ccc(N3CCOCC3)nc21)NCc1cccc(F)c1 | 0 | -135 | -250 | -68
Cc1[nH]c(-c2nnc(C3CC3)o2)c(C)c1S(=O)(=O)N1CCC(C)CC1 | -2 | -4 | -1 | 1
CCOCCc1nnc(NC(=O)C(=O)c2cc(C)n(-c3ccc(F)cc3)c2C)s1 | -1 | 5 | 0 | 1
CCOc1ccc(-n2c(=O)c3sccc3n(CC(=O)Nc3cccc(C)c3)c2=O)cc1 | 41* | 5 | 22 | 0
CCOc1ccc(-c2cc3nc(C4CCN(C(=O)OC(C)(C)C)CC4)c(C(=O)Nc4cc(F)ccc4F)cn3n2)cc1 | 2 | 9 | 56* | -6
COc1ccc(CNC(=O)N2CCN(C(C)=O)CC3(CC(=O)N(C)C3)C2)cc1 (configuration not stated) | 3 | 0 | -38 | -1
Cc1ccc(-n2cc(C(=O)NCCCc3ccccc3)nn2)cc1 | 24 | 25 | 78* | 7
Cc1cccc(CNC(=O)CCC(=O)N2CCCn3nc(-c4cccn4C)cc32)c1 | -10 | -27 | -102 | -9
CCOC(=O)c1cc2c(ccn2C)n1CC(=O)N(C1CCCCC1)C1CCCCC1 | -7 | -33 | -34 | -32
O=C(Cn1c(=O)c2c(ncn2C2CCCC2)n(Cc2ccccc2)c1=O)NCC1CCCO1 (configuration not stated) | -5 | -2 | -13 | -3
COCC(=O)N1CCc2c([nH]c3ccccc23)C1c1cccnc1 (configuration not stated) | 2 | 1 | 1 | 1
CC(OC(=O)c1ccccc1Sc1ccccc1C#N)C(=O)Nc1cccc([N+](=O)[O-])c1 (configuration not stated) | 3 | 4 | 4 | 8
O=C(Nc1cccc(F)c1)Nc1cccc(-c2nnc(-c3ccccc3)o2)c1 | 32* | 10 | 31* | 4
O=c1[nH]c(=O)c2c(-c3ccc(-c4ccccc4)cc3)ccnc2[nH]1 | -4 | 11 | 76* | -7
CCOC(=O)c1noc2ncnc(N3CCCC3)c12 | -4 | -4 | -9 | -2
Cc1cc(C(=O)COC(=O)c2cc(=O)[nH]c3ccccc23)c(C)n1CC1COc2ccccc2O1 (configuration not stated) | -6 | -4 | -7 | -8
O=C(Cn1c(=O)n(-c2ccc(CC(=O)NC3CCCC3)cc2)c(=O)c2ccccc21)Nc1ccccc1[N+](=O)[O-] | 44* | 0 | 80* | 2
CCOc1ccccc1N(C(=O)c1ccc2c(c1)OCCO2)C(C(=O)NC1CCCCC1)c1ccc(O)cc1 (configuration not stated) | 1 | 1 | -7 | 1
SMILES | USP10 block | USP7 block | USP8 inh | UCHL1 inh
CC(C)c1ccc(N(CC(=O)NCCN2CCOCC2)S(=O)(=O)c2ccccc2)cc1 | -2 | -5 | 4 | 1
COc1ccc(S(=O)(=O)N(CC(=O)NCc2ccco2)c2ccc(C)cc2)cc1 | 0 | -11 | 30* | 5
CCOC(=O)c1cc2c(ccn2C)n1Cc1ccc(C#N)cc1 | -6 | -17 | 71* | -6
COc1ccc(C(=O)Nc2ccc(O)cc2C(=O)O)cc1OC | 4 | 7 | 33* | 5
Cc1ccc(-c2nc(CNC(=O)Cc3ccccc3F)no2)cc1 | -7 | -1 | -104 | -3
COc1ccc(-c2cn3ccc4cc(OC)c(OC)cc4c3c2-c2ccc(OC)c(OC)c2)cc1 | -2 | 0 | 31* | -2
O=C(c1ccc2cc[nH]c2c1)N1CCC(Nc2cccnc2)C1 (configuration not stated) | 10 | -29 | 83* | 21
Cc1ccc(NS(=O)(=O)c2cc(C(=O)NCc3ccncc3)ccc2C)c(C)c1 | 1 | 3 | 21 | 3
COCCN1CCS(=O)(=O)c2c(Cl)c(F)nc(Oc3ccc(OC)cc3)c21 | 2 | -45 | 5 | -2
O=C(Cn1c(COc2ccccc2)nc2ccccc21)Nc1ccc(N2CCOCC2)cc1 | 23 | 11 | 34* | 2
CCN1CCN(c2cc(-n3ccnc3C)n3nccc3n2)CC1 | -6 | -2 | -7 | -4
Cc1ccc(-c2ocnc2C(=O)Nc2cccc(C)c2C)s1 | 2 | 3 | 8 | 0
Cc1ccc(-c2csc(-n3ncc(C(=O)N4CCN(C(=O)Nc5cccc6ccccc56)C(C)C4)c3C(C)C)n2)cc1 (configuration not stated) | -18 | -32 | 80* | 20
CCOc1ccc(NC(=O)CSCc2nc(-c3ccc(OC)c(OC)c3)no2)cc1 | -1 | 4 | 34* | 3
Cc1ccc(-c2noc(CCC(=O)N3CCN(Cc4ccccc4)CC3)n2)cc1 | -2 | 0 | -2 | 3
CC(C)OC(=O)c1cc2c(ccn2C)n1CC(=O)N(Cc1ccccc1)c1ccc(F)cc1 | -8 | -6 | 56* | -9
O=C(/C=C/c1ccc(F)cc1)N1CCCc2ccccc21 | 4 | -31 | -4 | -2
COc1ccc(NC(=O)Cn2c(=O)n(CCC(=O)NC3CCCC3)c(=O)c3ccccc32)cc1Cl | 0 | -2 | -5 | 1
c1ccc(CNc2ccc(-c3ccccc3)nn2)cc1 | 10 | 8 | 57* | 4
O=C(Nc1nc2c(s1)CN(C(=O)/C=C/c1ccco1)CC2)C1CCCO1 (configuration not stated) | -8 | -153 | 41* | -100
Cc1cc(C)c(C(=O)CSc2nnc(-c3ccccc3)o2)cc1C | -4 | 0 | 56* | -2
Cn1cc(S(=O)(=O)Nc2ncn(Cc3cccc(Cl)c3)n2)cn1 | -2 | 3 | 0 | 0
Cc1ccc(-n2c(=O)c3ccc(C(=O)NCc4ccco4)cc3n(CC(=O)NCCC3=CCCCC3)c2=O)cc1 | 45* | 3 | 43* | -1
CSc1ccccc1NC(=O)CCCn1nc([N+](=O)[O-])cc1C | 2 | -3 | 2 | 1
COc1ccc(N2CCN(C(=O)c3csc4c3CCC(C(C)(C)C)C4)CC2)cc1 (configuration not stated) | -1 | 2 | 70* | 4
c1coc(-c2cc3nc(NCc4ccc5c(c4)OCO5)ccn3n2)c1 | -5 | 11 | 58* | 0
COc1cccc(N2CCN(c3ccc4nnc(CCC(=O)NCCC5=CCCCC5)n4n3)CC2)c1 | -7 | -1 | 69* | 7
